Measured values from PubChem BioAssay (Tox21).
Records with an inconclusive call do not appear. Active and inactive are the calls of the source. Calls follow the shape of the full dose curve.

Legend:
[1] = biological target: Acetylcholinesterase (Homo sapiens) (UniProt P22303); assay: Acetylcholinesterase (AChE) small molecule antagonists: colormetric cell-based qHTS assay (AID 1347395); also: nearly all actives have a fitted effect of over 30% in size
Procedure, shortened: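 Colorimetric read-out: DTNB detects thiocholine released when cellular AChE in SH-SY5Y cells hydrolyses acetylthiocholine. Cells attached overnight, received compound for 30 min at 37 C, then substrate mix for 90 min at 37 C.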

[2] = biological target: Acetylcholinesterase (Homo sapiens) (UniProt P22303); assay: Acetylcholinesterase (AChE) small molecule antagonists: enzyme-based qHTS assay (AID 1347397); conditions: Potency: AChE enzyme activity inhibition; outcome: AChE enzyme activity inhibition; also: nearly all actives have a fitted effect of over 55% in size
Procedure, shortened: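 Colorimetric DTNB read-out of thiocholine released from acetylthiocholine by recombinant human AChE (50 mU/mL as dispensed). Compounds were preincubated 30 min at RT before substrate/DTNB addition, with a 10 min RT reaction.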

[3] = biological target: Acetylcholinesterase (Homo sapiens) (UniProt P22303); assay: Acetylcholinesterase (AChE) small molecule antagonists: fluorescence cell-based qHTS assay (AID 1347398); conditions: Potency: AChE activity; outcome: AChE activity; also: nearly all actives have a fitted effect of over 50% in size
Procedure, shortened: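 SH-SY5Y, 2,000 cells/well, attached overnight; cmpd 30 min 37 C; acetylthiocholine/Thiolite Green cocktail 40 min RT; fluorescence Ex/Em 490/520 nm.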

[4] = biological target: Acetylcholinesterase (Homo sapiens) (UniProt P22303); assay: Acetylcholinesterase (AChE) small molecule antagonists: enzyme-based qHTS assay with human liver microsomes (AID 1347399); conditions: Potency: qHTS inhibition; outcome: qHTS inhibition; also: nearly all actives have a fitted effect of over 60% in size
Procedure, shortened: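 Recombinant human AChE (50 mU/mL in the enzyme mix) and human liver microsomes (0.25 mg/mL final) were preincubated with compound and NADPH (0.25 mg/mL final) for 30 min at 37 C. Acetylthiocholine/DTNB was then added; thiocholine was read colorimetrically after 10 min at room temperature.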
% is scaled to controls: 0 for no effect and ±100 for the full control effect.

Sequence of Acetylcholinesterase (Homo sapiens) (P22303 whole entry, looked up): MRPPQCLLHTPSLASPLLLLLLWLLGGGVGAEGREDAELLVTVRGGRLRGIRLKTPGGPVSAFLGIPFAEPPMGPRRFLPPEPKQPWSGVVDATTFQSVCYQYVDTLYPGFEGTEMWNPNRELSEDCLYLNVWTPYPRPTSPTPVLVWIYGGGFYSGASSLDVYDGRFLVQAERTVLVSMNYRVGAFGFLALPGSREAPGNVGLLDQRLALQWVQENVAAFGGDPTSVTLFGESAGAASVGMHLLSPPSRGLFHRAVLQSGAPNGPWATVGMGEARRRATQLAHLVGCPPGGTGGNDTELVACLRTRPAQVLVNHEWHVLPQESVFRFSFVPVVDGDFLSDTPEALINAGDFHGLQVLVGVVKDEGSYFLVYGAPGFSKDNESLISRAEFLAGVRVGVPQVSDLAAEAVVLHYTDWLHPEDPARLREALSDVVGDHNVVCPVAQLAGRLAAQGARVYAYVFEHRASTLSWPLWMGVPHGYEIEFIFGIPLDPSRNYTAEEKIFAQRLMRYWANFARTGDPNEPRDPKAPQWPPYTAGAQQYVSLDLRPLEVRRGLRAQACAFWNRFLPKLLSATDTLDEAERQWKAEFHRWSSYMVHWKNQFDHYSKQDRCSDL

Cc1cc(C)c(NC(=O)CN(CC(=O)O)CC(=O)O)c(C)c1Br
inactive: Potency [1] | Potency [2] | Potency [3] | Potency [4]

C[C@H]1O[C@@H](n2cc(F)c(=O)[nH]c2=O)[C@H](O)[C@@H]1O
inactive: Potency [1] | Potency [2] | Potency [3] | Potency [4]

O=CC=C(c1ccccc1)c1ccccc1
inactive: Potency [1] | Potency [2] | Potency [3] | Potency [4]

O=C(NS(=O)(=O)/C=C/c1cccs1)c1ccc(F)cc1Br
inactive: Potency [1] | Potency [2] | Potency [3] | Potency [4]

C=C(C)C(=O)OCC
inactive: Potency [1] | Potency [2] | Potency [3] | Potency [4]

CCCCCCCCCCCCCCCCOP(=O)([O-])OCC[N+](C)(C)C
inactive: Potency [1] | Potency [2] | Potency [3] | Potency [4]

CCOC(=O)COc1cc(-n2ncc(C(F)(F)F)c(C)c2=O)c(F)cc1Cl
inactive: Potency [1] | Potency [2] | Potency [3] | Potency [4]

CC(C)C(=O)O
inactive: Potency [1] | Potency [2] | Potency [3] | Potency [4]

CCc1cccc(C)c1
inactive: Potency [1] | Potency [2] | Potency [3] | Potency [4]

COC(=O)C1=C(C)NC(C)=C(C(=O)OC(C)C)C1c1cccc2nonc12 (stereo not given)
inactive: Potency [1] | Potency [2] | Potency [3] | Potency [4]

COc1ccccc1NC(=O)c1cc2ccccc2cc1O
inactive: Potency [1] | Potency [2] | Potency [3] | Potency [4]

CCCCc1ccc2c(n1)[C@@H](c1ccc(OC)cc1C[C@H](C)C(=O)O)[C@H](C(=O)O)[C@H]2c1ccc2c(c1)OCO2
inactive: Potency [1] | Potency [2] | Potency [3] | Potency [4]

Nc1nc(Cl)nc2c1ncn2[C@@H]1O[C@H](CO)[C@@H](O)[C@@H]1F
inactive: Potency [1] | Potency [2] | Potency [3] | Potency [4]

CCC(C)C(=O)OCCc1ccccc1 (stereo not given)
inactive: Potency [1] | Potency [2] | Potency [3] | Potency [4]

CC(CC(=O)Cl)CC(C)(C)C (stereo not given)
inactive: Potency [1] | Potency [2] | Potency [3] | Potency [4]

CC(=O)c1ccccc1N
inactive: Potency [1] | Potency [2] | Potency [3] | Potency [4]

COC(=O)c1ccc(NC(C)=O)cc1OC
inactive: Potency [1] | Potency [2] | Potency [3] | Potency [4]

Nc1cc(C(=O)O)ccc1Cl
inactive: Potency [1] | Potency [2] | Potency [3] | Potency [4]

N#Cc1cscn1
inactive: Potency [1] | Potency [2] | Potency [3] | Potency [4]

CC/C=C\CCCCO
inactive: Potency [1] | Potency [2] | Potency [3] | Potency [4]

CCCCCCCCCCCCCC(=O)OC
inactive: Potency [1] | Potency [2] | Potency [3] | Potency [4]

CC[C@H]1OC(=O)[C@H](C)[C@@H](O[C@H]2C[C@@](C)(OC)[C@@H](O)[C@H](C)O2)[C@H](C)[C@@H](O[C@@H]2O[C@H](C)C[C@H](N(C)C)[C@H]2O)[C@](C)(OC)C[C@@H](C)C(=O)[C@H](C)[C@@H](O)[C@]1(C)O
inactive: Potency [1] | Potency [2] | Potency [3] | Potency [4]

C=CC(=O)OCCn1c(=O)n(CCOC(=O)C=C)c(=O)n(CCOC(=O)C=C)c1=O
inactive: Potency [1] | Potency [2] | Potency [3] | Potency [4]

Cc1c(Cl)cccc1Nc1ccccc1C(=O)O
inactive: Potency [1] | Potency [2] | Potency [3] | Potency [4]

CC(=O)OCC(=O)[C@@]12OC(C)(C)O[C@@H]1C[C@H]1[C@@H]3C[C@H](F)C4=CC(=O)C=C[C@]4(C)[C@@]3(F)[C@@H](O)C[C@@]12C
inactive: Potency [1] | Potency [2] | Potency [3] | Potency [4]

C=CCCCC
inactive: Potency [1] | Potency [2] | Potency [3] | Potency [4]

C=CC/C=C/C/C=C/C/C=C/C
inactive: Potency [1] | Potency [2] | Potency [3] | Potency [4]

O=C1CCC(=O)N1Cl
inactive: Potency [1] | Potency [2] | Potency [3] | Potency [4]

CCOc1ccc(N)c([N+](=O)[O-])c1
inactive: Potency [1] | Potency [2] | Potency [3] | Potency [4]

CCOC(=O)C1=NN(c2ccc(Cl)cc2Cl)C(C)(C(=O)OCC)C1 (stereo not given)
inactive: Potency [1] | Potency [2] | Potency [3] | Potency [4]

CCOCN(C(=O)CS(=O)(=O)O)c1c(C)cccc1CC
inactive: Potency [1] | Potency [2] | Potency [3] | Potency [4]

COC(=O)/C=C(/C)N
inactive: Potency [1] | Potency [2] | Potency [3] | Potency [4]

CCOc1ccc2[nH]cc(C(=O)NCc3ccccc3)c(=O)c2n1
inactive: Potency [1] | Potency [2] | Potency [3] | Potency [4]

CCOC(=O)[C@@H](C)Oc1ccc(Oc2nc3ccc(Cl)cc3o2)cc1
inactive: Potency [1] | Potency [2] | Potency [3] | Potency [4]

CN1CCN(CC(=O)N2c3ccccc3C(=O)Nc3cccnc32)CC1
inactive: activity, negative = inhibition [1] 0.44% [at 10.5 µM] | activity change, negative = inhibition [2] 0.584% [at 10.5 µM] | activity change, negative = inhibition [3] 5.87% [at 10.5 µM] | activity change, negative = inhibition [4] -0.472% [at 10.5 µM]

Fc1ccc(C(c2ccc(F)cc2)N2CCN(C/C=C/c3ccccc3)CC2)cc1
inactive: Potency [1] | Potency [2] | Potency [3] | Potency [4]

CCCCC(=O)O[C@]1(C(=O)CO)[C@H](C)C[C@H]2[C@@H]3CCC4=CC(=O)C=C[C@]4(C)[C@@]3(F)[C@@H](O)C[C@@]21C
inactive: Potency [1] | Potency [2] | Potency [3] | Potency [4]

CCCCCCCCCCC=O
inactive: Potency [1] | Potency [2] | Potency [3] | Potency [4]

O=[N+]([O-])c1ccc(F)c(Cl)c1
inactive: Potency [1] | Potency [2] | Potency [3] | Potency [4]

CCN(Cc1cccc(S(=O)(=O)O)c1)c1ccc(C(=C2C=CC(=[N+](CC)Cc3cccc(S(=O)(=O)O)c3)C=C2)c2ccc(O)cc2S(=O)(=O)[O-])cc1
inactive: Potency [1] | Potency [2] | Potency [3] | Potency [4]

CNC(=S)NC
inactive: Potency [1] | Potency [2] | Potency [3] | Potency [4]

Oc1cccc(Nc2ccccc2)c1
inactive: Potency [1] | Potency [2] | Potency [3] | Potency [4]

O=C(O)Cc1ccc(CCNS(=O)(=O)c2ccc(Cl)cc2)cc1
inactive: Potency [1] | Potency [2] | Potency [3] | Potency [4]

O=C(O)c1cccnc1C(=O)O
inactive: Potency [1] | Potency [2] | Potency [3] | Potency [4]

CC(C(=O)O)c1ccc2c(c1)[nH]c1ccc(Cl)cc12 (stereo not given)
inactive: Potency [1] | Potency [2] | Potency [3] | Potency [4]

CCOC(=O)/C=C/C(=O)OCC
inactive: Potency [1] | Potency [2] | Potency [3] | Potency [4]

C=C(C)CS(=O)(=O)O
inactive: Potency [1] | Potency [2] | Potency [3] | Potency [4]

O=[Si]=O
inactive: Potency [1] | Potency [2] | Potency [3] | Potency [4]

CC(C)=C1CC[C@@H](C)CC1=O
inactive: Potency [1] | Potency [2] | Potency [3] | Potency [4]

CC12CC3CC(C)(C1)CC(N)(C3)C2
inactive: Potency [1] | Potency [2] | Potency [3] | Potency [4]

Nc1ccc2ccccc2c1S(=O)(=O)O
inactive: Potency [1] | Potency [2] | Potency [3] | Potency [4]

CC(Cc1ccccc1)(NC(=O)CN)c1ccccc1 (stereo not given)
inactive: Potency [1] | Potency [2] | Potency [3] | Potency [4]

Cc1ccc(/C=N/n2c(-c3ccccc3)csc2=S)cc1
inactive: Potency [1] | Potency [2] | Potency [3] | Potency [4]

Cc1c(N=C=O)cccc1N=C=O
inactive: Potency [1] | Potency [2] | Potency [3] | Potency [4]

CC[C@@H](N)CO
inactive: Potency [1] | Potency [2] | Potency [3] | Potency [4]

N=C(N)N1CCc2ccccc2C1
inactive: activity, negative = inhibition [1] 3.08% [at 10.5 µM] | activity change, negative = inhibition [2] 0.139% [at 10.5 µM] | activity change, negative = inhibition [3] -0.69% [at 10.5 µM] | activity change, negative = inhibition [4] 2.85% [at 10.5 µM]

C1=CCC(c2ccccc2)CC1 (stereo not given)
inactive: Potency [1] | Potency [2] | Potency [3] | Potency [4]

CCCCCCCCCCCCC1CO1 (stereo not given)
inactive: Potency [1] | Potency [2] | Potency [3] | Potency [4]

CN1CCCC1
inactive: Potency [1] | Potency [2] | Potency [3] | Potency [4]

C=CCN(CC=C)CC=C
inactive: Potency [1] | Potency [2] | Potency [3] | Potency [4]

O=S(=O)(O)c1ccccc1O
inactive: Potency [1] | Potency [2] | Potency [3] | Potency [4]

CC(=O)CC(=O)Nc1ccc2[nH]c(=O)[nH]c2c1
inactive: Potency [1] | Potency [2] | Potency [3] | Potency [4]

FC1(F)C(F)(F)C(F)(F)C2(F)C(F)(F)C(F)(F)C(F)(F)C(F)(F)C2(F)C1(F)F (stereo not given)
inactive: Potency [1] | Potency [2] | Potency [3] | Potency [4]

CC1(C)CCC(C)(C)c2cc(C(=O)Nc3ccc(C(=O)O)cc3)ccc21
inactive: Potency [1] | Potency [2] | Potency [3] | Potency [4]

CCCC(=O)OC(=O)CCC
inactive: Potency [1] | Potency [2] | Potency [3] | Potency [4]

Brc1cc2ccccc2c2ccccc12
inactive: Potency [1] | Potency [2] | Potency [3] | Potency [4]

NC(=O)c1ccccc1C(N)=O
inactive: Potency [1] | Potency [2] | Potency [3] | Potency [4]

CCCCCCCCCCCCCCCCN(C)C
inactive: activity, negative = inhibition [1] -4.82% [at 10.5 µM] | activity change, negative = inhibition [2] -0.395% [at 10.5 µM] | activity change, negative = inhibition [3] -5.81% [at 10.5 µM] | activity change, negative = inhibition [4] -0.307% [at 10.5 µM]

CC1=CCC(=C(C)C)CC1
inactive: Potency [1] | Potency [2] | Potency [3] | Potency [4]

CC1(C)CCC[C@]2(C)[C@H]3CCO[C@]3(C)CC[C@@H]12
inactive: Potency [1] | Potency [2] | Potency [3] | Potency [4]

C1OCOCO1
inactive: Potency [1] | Potency [2] | Potency [3] | Potency [4]

[Cl][Eu]([Cl])[Cl]
inactive: Potency [1] | Potency [2] | Potency [3] | Potency [4]

CCc1cc(S(=O)(=O)O)c2cc(C(C)C)cccc1-2
inactive: Potency [1] | Potency [2] | Potency [3] | Potency [4]

C[C@@H](O)[C@H]1C(=O)N2C(C(=O)O)=C([C@H]3CCCO3)S[C@H]12
inactive: Potency [1] | Potency [2] | Potency [3] | Potency [4]

OCC(CO)n1cnc(-c2ccc(F)cc2)c1-c1ccnc(Oc2ccccc2)n1
inactive: Potency [1] | Potency [2] | Potency [3] | Potency [4]

CCOC(=O)COC(=O)c1cc(Oc2ccc(C(F)(F)F)cc2Cl)ccc1[N+](=O)[O-]
inactive: Potency [1] | Potency [2] | Potency [3] | Potency [4]

COC(/C=C(\C)CCC=C(C)C)OC
inactive: Potency [1] | Potency [2] | Potency [3] | Potency [4]

COC(=O)C1=C(C)NC(COC(N)=O)=C(C(=O)OC(C)C)C1c1cccc(Cl)c1Cl (stereo not given)
inactive: Potency [1] | Potency [2] | Potency [3] | Potency [4]

O=C(O)c1cc(=O)c2ccccc2o1
inactive: Potency [1] | Potency [2] | Potency [3] | Potency [4]

CC(=O)Nc1cccc(N)c1
inactive: Potency [1] | Potency [2] | Potency [3] | Potency [4]
